In the library only some 0.64% were active in any assay of this set; here they are far more common.
Vif imaging: inhibitors of HIV Vif; AID 602346; hit rate 0.35% among 340,000; inhibition, % at 7.49 µM; HEK293T cells, Vif self-association by quenched fluorescence, imaging, 24 h; in the data active means inhibition above about 50%, passing the limit was not always enough; inconclusive means no clear call, values can overlap the other calls; inactive means below about 31%
PvdQ inh: blocks Pseudomonas aeruginosa PvdQ acylase activity | purified PvdQ acylase, fluorescence plate reader | inhibition, % at 10 µM | hit rate 0.063% among 340,000 | AID 488965; in the data active means inhibition above about 30%, passing the limit was not always enough; inconclusive means no clear call, values can overlap the other calls
PDI turbidity: inhibitors of human protein disulfide isomerase | P07237 | PDI insulin aggregation turbidity, A650, 90 min | inhibition, % at 10 µM | hit rate 0.052% among 350,000 | AID 588391;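 active means mean inhibition across replicates of 30% or more, whatever share of single replicates reach that level; inconclusive means mean inhibition below 30% while every single replicate reaches 30%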
ERp5 inh: inhibitors of human ERp5. Q15084. ERp5 insulin aggregation, absorbance 650 nm, 90 min. inhibition, % at 9.99 µM. hit rate 0.05% among 350,000;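 active means mean replicate inhibition above about 25%, with every replicate also reaching it, limit read from the data, passing the limit was not always enough; inconclusive means only one of those two criteria met; inactive means neither criterion met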
Target sequence (Q15084 whole entry, looked up): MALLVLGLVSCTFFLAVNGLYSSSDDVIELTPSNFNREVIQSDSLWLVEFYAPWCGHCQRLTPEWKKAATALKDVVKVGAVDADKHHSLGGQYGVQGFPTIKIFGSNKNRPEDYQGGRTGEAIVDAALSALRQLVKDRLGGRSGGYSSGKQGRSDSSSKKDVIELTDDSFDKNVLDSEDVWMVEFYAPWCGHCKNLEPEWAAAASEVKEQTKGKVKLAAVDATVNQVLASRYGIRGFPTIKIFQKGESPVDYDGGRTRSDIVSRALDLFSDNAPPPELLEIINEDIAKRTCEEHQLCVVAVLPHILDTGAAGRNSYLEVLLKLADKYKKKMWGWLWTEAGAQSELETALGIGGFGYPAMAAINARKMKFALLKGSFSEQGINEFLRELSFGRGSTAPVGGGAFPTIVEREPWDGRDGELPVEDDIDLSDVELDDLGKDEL
AI-2 QS mod: Vibrio harveyi AI-2 quorum sensing modulation; Vibrio harveyi JMH597 AI-2 luminescence/OD600 ratio, 9 h; hits give low values; strain lacks LuxN and CqsS sensors; 0 = neutral-control median; activity change, % at 7.5 µM; hit rate 0.4% among 300,000; AID 2094; in the data active means activity change below about -75%, passing the limit was not always enough; inconclusive means no clear call, values can overlap the other calls;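 further: luminescence divided by OD600 gain over 9 h not by final OD600 alone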
JMH597 growth: retest: inhibitors of Vibrio harveyi JMH597 growth; shares compounds with AI-2 QS mod; OD600 absorbance, 9 h; lacks LuxN and CqsS sensors; growth inhibition, % at 7.5 µM; hit rate 1% among 750;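 active means every replicate shows growth inhibition above 50%; inconclusive means at least half, but not all, replicates pass that cutoff; inactive means fewer than half of replicates pass it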
BB721 const-QS lum: retest counter-screen: BB721 constitutive quorum sensing luminescence decrease. Vibrio harveyi BB721 luminescence, 9 h. hit rate 95% among 750. shares compounds with AI-2 QS mod. inhibition, % at 7.5 µM. AID 2727;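 active means inhibition above about 80% in every replicate, not just on average, limit read from the data; inconclusive means at least half of replicates past the limit, but not all; inactive means fewer than half of replicates past the limit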
BB721 growth: retest: blocks Vibrio harveyi BB721 growth. OD600 absorbance, 9 h. shares compounds with AI-2 QS mod. hit rate 3% among 750. growth inhibition, % at 7.5 µM;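 active means every replicate shows growth inhibition above 50%; inconclusive means at least half but not all replicates above 50% inhibition; inactive means under half of replicates above 50% inhibition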
JMH597 AI-2 mod: Vibrio harveyi AI-2 signaling luminescence modulation – JMH597 strain, confirmation | shares compounds with AI-2 QS mod | Vibrio harveyi JMH597 AI-2 quorum sensing luminescence, 9 h; luxN and CqsS knockout, AI-2 only | inhibition, % at 7.5 µM | hit rate 97% among 750 | AID 2736;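 active means every replicate shows more than 75% inhibition of signal versus neutral control wells; inconclusive means half to three quarters of replicates exceed 75% inhibition; inactive means fewer than half of replicates exceed 75% inhibition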
Numbers stand for hits; i = inactive; ? = inconclusive; nt = no result given.

SMILES | Vif imaging | PvdQ inh | PDI turbidity | ERp5 inh | AI-2 QS mod | JMH597 growth | BB721 const-QS lum | BB721 growth | JMH597 AI-2 mod
O=C(C1CC1)N1CC(=O)N2[C@H](C1)[C@@H](c1ccc(-c3ccccc3F)cc1)[C@@H]2CO | nt | nt | nt | i | nt | nt | nt | nt | nt
Cc1cccc(C)c1OCc1cc(C(=O)N(C)Cc2cc(C3CC3)n[nH]2)no1 | i | i | i | i | i | nt | nt | nt | nt
Cc1ccccc1N(C(=O)Cn1nnc(-c2ccc(F)cc2)n1)C(C(=O)NC(C)(C)C)c1ccncc1 (stereo not given) | i | i | i | i | i | nt | nt | nt | nt
O=C(NCc1cccs1)C(=O)c1c[nH]c2ccccc12 | i | i | i | i | -91.6 | i | 97.4 | i | 97.7
COc1ccc(S(=O)(=O)N2CCC3(CC2)CN(Cc2ccccc2OC)[C@@H](CO)c2[nH]c4cc(OC)ccc4c23)cc1 | nt | nt | nt | i | nt | nt | nt | nt | nt
Cc1nc(-c2cccnc2)sc1C(=O)Nc1cccc(C(F)(F)F)c1 | i | i | i | nt | -86 | i | 85 | i | 89
CC(C)(C)c1cc(OC(=O)c2ccccc2F)ccc1O | i | i | i | i | -85.9 | i | 96.8 | i | 96.7
CNC[C@@H]1Oc2ccc(NC(=O)Nc3ccc4c(c3)OCO4)cc2C(=O)N([C@@H](C)CO)C[C@H]1C | nt | nt | nt | i | nt | nt | nt | nt | nt
C[C@H]1CN([C@@H](C)CO)C(=O)c2cc(NC(=O)NC3CCCCC3)ccc2O[C@H]1CN(C)S(=O)(=O)c1ccccc1 | nt | nt | nt | i | nt | nt | nt | nt | nt
CC(=O)c1cccc(NC(=O)C2CC(c3ccc(F)cc3)=NO2)c1 (stereo not given) | nt | i | i | nt | -91 | i | 97 | i | 98
Cc1ccc(Cn2cc(-c3ccccc3)nn2)cc1 | i | i | i | i | -95 | i | 98 | i | 99
CCCN1C(=O)/C(=C\C=C2/Sc3ccccc3N2CC)SC1=S | nt | nt | nt | nt | i | nt | nt | nt | nt
O=C(CSc1nnc(-c2ccc(S(=O)(=O)N3CCCC3)cc2)o1)NCc1ccco1 | i | i | i | nt | -83 | i | 84 | i | 90
O=C(CNC(=O)c1ccco1)Nc1ccc(S(=O)(=O)N2CCCC2)cc1 | i | i | i | nt | -94.0 | i | 98.1 | i | 98.8
O=C(NCc1ccccc1Cl)C(=O)c1c[nH]c2ccccc12 | i | i | i | nt | -82.7 | i | 93.5 | i | 94.5
Cc1ccc(CC(=O)O/N=C(\N)c2ccccn2)cc1 | i | i | i | i | -84 | i | 87 | i | 91
Cc1cc(NS(=O)(=O)c2ccc(NC(=O)COc3ccc(Cl)cc3)cc2)no1 | i | i | i | nt | -87.1 | i | 92.6 | i | 91.0
Clc1ccc(OCc2cc(-c3ccccc3)no2)cc1Cl | i | i | i | i | ? | i | 97 | i | 98
CO[C@@H]1CN(C)C(=O)c2cc(NS(=O)(=O)c3ccccc3)ccc2OC[C@@H](C)N(C(=O)NC(C)C)C[C@H]1C | nt | nt | nt | i | nt | nt | nt | nt | nt
CN(C)c1ccc2c(c1)[C@@H]1C[C@H](CC(=O)N3CCCCC3)O[C@H](CO)[C@@H]1O2 | nt | nt | nt | i | nt | nt | nt | nt | nt
Cc1ccc(NC(=O)CCc2ccc(C)o2)cc1 | i | i | i | i | ? | i | 86.9 | i | 91.9
N/C(=N\OC(=O)Cc1ccc(Cl)cc1)c1ccccn1 | i | i | i | nt | -87 | i | 91 | i | 93
O=C(O)c1ccc(NCc2ccc(Br)cc2)cc1 | i | i | i | i | -96 | i | 100 | i | 100
O=C(/C=C/c1ccc(F)cc1)NCCC1=CCCCC1 | i | i | i | nt | -88.9 | ? | 97.1 | i | 98.4
N/C(=N\OC(=O)CCCOc1ccccc1)c1ccccc1 | i | i | i | i | -82.6 | i | 92.0 | i | 93.4
SMILES | Vif imaging | PvdQ inh | PDI turbidity | ERp5 inh | AI-2 QS mod | JMH597 growth | BB721 const-QS lum | BB721 growth | JMH597 AI-2 mod
O=C(Cn1c(=O)sc2ccccc21)Nc1ccc(S(=O)(=O)N2CCCC2)cc1 | i | i | i | nt | -96.7 | i | 99.4 | i | 99.4
COc1cccc(NC(=O)C[C@H]2CC[C@H]3[C@H](COc4ccc(NC(=O)C5CCCCC5)cc4C(=O)N3C)O2)c1 | nt | nt | nt | i | nt | nt | nt | nt | nt
CCSc1nsc(NC(=O)Nc2ccc(F)cc2F)n1 | i | i | i | nt | ? | 82.2 | 93.9 | ? | 98.6
Cc1ccc(OCc2cc(C(=O)N(C)Cc3cc(C4CC4)n[nH]3)no2)cc1C | i | i | i | i | -81.2 | i | 84.5 | i | 89.6
Clc1cccc(CSc2nc3ccncc3[nH]2)c1 | i | i | nt | i | -89.1 | i | 96.0 | i | 95.9
Cc1ccc(C(C)C)c(OCc2n[nH]c(=S)o2)c1 | i | i | i | i | i | nt | nt | nt | nt
CCCc1nnc(NC(=O)CCN2C(=O)c3ccccc3C2=O)s1 | i | i | i | nt | -86.7 | i | 94.3 | i | 96.2
COc1cc2c(cc1OC(C)=O)C(=O)CCCC2 | i | nt | nt | i | nt | nt | nt | nt | nt
COc1ccccc1/C=C/C(=O)NCCC1=CCCCC1 | i | i | i | i | i | nt | nt | nt | nt
CCS(=O)(=O)N1CC(=O)N2[C@H](CO)[C@@H](c3ccc(C#CCC(C)C)cc3)[C@@H]2C1 | nt | nt | nt | i | nt | nt | nt | nt | nt
COCC(=O)N1CCC2(CC1)CN(C(=O)CN1CCOCC1)[C@H](CO)c1c2c2ccc(OC)cc2n1C | nt | nt | nt | i | nt | nt | nt | nt | nt
CCNC(=O)C[C@@H]1CC[C@@H]2[C@@H](COc3ccc(NC(=O)c4ccc(F)cc4)cc3C(=O)N2C)O1 | nt | nt | nt | i | nt | nt | nt | nt | nt
COc1ccc(Nc2nc3ccccc3n3nnnc23)cc1 | i | i | i | nt | i | nt | nt | nt | nt
Cc1ncn(-c2ccc(C(=O)Oc3ccccc3)cn2)n1 | i | i | i | i | -86.6 | i | 93.3 | i | 95.8
CCCN(C)C[C@H]1OCCCC[C@@H](C)Oc2ccc(NS(=O)(=O)c3cn(C)cn3)cc2C(=O)N([C@H](C)CO)C[C@@H]1C | nt | nt | nt | i | nt | nt | nt | nt | nt
C[C@@H]1CN([C@H](C)CO)C(=O)Cc2cc(NC(=O)Nc3cccc4ccccc34)ccc2O[C@H]1CN(C)Cc1ccc(C(F)(F)F)cc1 | nt | nt | nt | i | nt | nt | nt | nt | nt
COc1ccc(OCC(=O)Nc2ccc(S(=O)(=O)N3CCCC3)cc2)cc1 | i | i | i | i | ? | i | 94.9 | i | 99.1
N/C(=N\OC(=O)COc1ccc2ccccc2c1)c1cccnc1 | i | i | i | nt | -90.3 | i | 98.2 | i | 98.8
COc1ccc(NC(=O)Cc2nnc(SCC(=O)Nc3ccccc3)n2C)cc1 | i | i | i | i | ? | i | i | i | i
O=C(C[n+]1ccc(C(=O)NCc2ccccc2)cc1)c1ccc2c(c1)OCCO2 | i | i | i | i | i | nt | nt | nt | nt
CO[C@H]1CN(C)C(=O)c2cc(NS(=O)(=O)CC(F)(F)F)ccc2OC[C@@H](C)N(Cc2ccccn2)C[C@H]1C | nt | nt | nt | i | nt | nt | nt | nt | nt
CCOC(=O)C1=C(C)NC(=S)NC1C (stereo not given) | i | i | i | i | -81.8 | i | i | i | i
CC(C)(C)NC[C@@H](O)COc1cccc2c1CCCC2=O | i | i | i | i | nt | nt | nt | nt | nt
C[C@H](CO)N1C[C@H](C)[C@H](CN(C)Cc2ccc(C(=O)O)cc2)Oc2c(NC(=O)Nc3ccccc3)cccc2C1=O | nt | nt | nt | i | nt | nt | nt | nt | nt

Screening results (PubChem)
